About 83,000 compounds went through this panel and 20% of them were active in at least one assay; those are over-represented in the sample as a whole.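 Single-dose data. Exposure time 48 hours. Values below 10 considered active.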 Calls of active or inactive are those of the source.

The assay relates to MDA-MB-231 breast. In words: NCI-60 one-dose screen, 48 h (100 = growth as untreated, 0 = no growth, -100 = all killed). The following applies: 10 µM unless noted.
Regarding `COc1ccc(Cn2cc3c(c2-c2ccccc2)CCc2cnoc2-3)cc1OC`, the growth is 35% (inactive).
For `CC1(C)Oc2cc3oc(=O)ccc3cc2C[C@@H]1OCCOS(=O)(=O)c1ccc(C#N)cc1`, the growth is 94.5% (inactive).
Turning to `c1ccc(-c2cn3ccnc3c(-c3ccc4ncn(C5CCCCC5)c4c3)n2)cc1`, the growth was 58.5% (inactive).
The value for `COC(=O)/C=C/c1cc(O)c2oc(-c3ccc(O)c(O)c3)c(C(=O)OC)c2c1` was 31.1% (inactive); that for `CC1=C[C@@H]2c3c(c(O)c(O)c4oc5cc(O)cc(O)c5c(=O)c34)[C@@H](c3cc(O)c(O)c4oc5cc(O)cc(O)c5c(=O)c34)[C@@H]2C(C)(C)C1` was -38.2% (active).
The value for `COc1ccc(C(=O)CN2C(=O)NC(c3ccccc3)(c3ccccc3)C2=O)cc1` was 106% (inactive); that for `NNC(=S)N1N=C(c2cc3ccccc3o2)CC1c1c[nH]c2ccccc12` (stereo not drawn) was 41.6% (inactive); that for `Cc1c(C(N)=O)sc2c1c(=O)n(Cc1ccccc1)c1nnc(S(C)(=O)=O)n21` was 101% (inactive).
The value for `CCOC(=O)C1=NN(c2ccccc2)C2=NC(=O)/C(=C\c3cn(-c4ccccc4)nc3-c3cc4ccccc4o3)C(=O)N12` was 78.7% (inactive); that for `CCCCN(CCCC)CC(O)CN(CC)CC` (stereo not drawn) was 95.8% (inactive).
For `CC(C)OC(=O)[C@H](C)N[P@@](=O)(OC[C@@]1(C)O[C@@H](n2cc(F)c(N)nc2=O)C[C@@H]1O[P@](=O)(N[C@@H](C)C(=O)OC(C)C)Oc1ccccc1)Oc1ccccc1`, the growth was 119% (inactive).
Consider `COc1ccc(Cn2cc3c(c2)-c2oncc2CC3)cc1OC`, for which the growth was 16.9% (inactive).
The value for `COc1ccc(Cn2cc3c(c2-c2ccc(OC)cc2)CCc2cnoc2-3)cc1` was 8.41% (active); that for `COc1ccc2oc(=O)cc(CN3C(=O)S/C(=C\c4ccc(Cl)cc4)C3=O)c2c1` was 108% (inactive); that for `COc1cc(-c2nc(/C=C3/C(=O)Nc4ccccc43)c3ccccn23)cc(OC)c1OC` was 40.7% (inactive).
The value for `CCNc1nnc(COc2ccc(CNC(=O)CCCC/C=C/C(C)C)cc2OC)o1` was 104% (inactive); that for `CC([C@H]1CC=C2C3CCC4=C[C@@H](N(C)C)CC[C@]4(C)C3CC[C@@]21C)N(C)C` (stereo partly drawn) was -6.46% (active).
With `CCS(=O)(=O)OCCO[C@H]1Cc2cc3ccc(=O)oc3cc2OC1(C)C` the figure was 115% (inactive); with `CC1(C)NCCC[C@]2(C)[C@H]3CC=C4[C@@H]5C[C@](C)(COC(=O)c6ccccc6C(=O)O)CC[C@]5(C)CC[C@@]4(C)[C@]3(C)CC[C@@H]12`, 84% (inactive); with `O=C1c2ccccc2CCc2ccccc21`, 96.8% (inactive).
`O=C(/C=C/c1c[nH]c2ccccc12)c1cc2ccccc2o1`: the growth was 84.6% (inactive).
With `CCCCCCCCCCCCCCCCC(=O)O.CCCCCCCCCCCCCCCCCC(=O)O.CCCCCCCCCCCCCCCCCC(=O)O.CCCCCCCCCCCCCCCCCC(=O)O.CCCCCCCCCCCCCCCCCC(=O)O.CO[CH-]OC12COC1CC(O)C1(C)C(O)C(OC(C)O)C3=C(C)C(OC(=O)C(O)C([NH-])c4ccccc4)CC(O)(C(OC(=O)c4ccccc4)C21)C3(C)C.[Cu+].[Zn].[Zn].[Zn].[Zn].[Zn]` (stereo not drawn) the figure was 13.8% (inactive).
As for `N#Cc1ccc(NC2c3ccccc3CC2O)cc1` (stereo not drawn), the growth is 114% (inactive).
Consider `C=CCN(C)C`, for which the growth is 97.7% (inactive).
In the case of `CC[C@@H](C)/C=C(C)/C=C/C(=O)c1c(O)c(-c2ccc(OC(=O)[C@@]34CC[C@@](C)(C(=O)O3)C4(C)C)cc2)cn(O)c1=O`, the growth was 36.7% (inactive).
Turning to `Cc1c(CN(C)C)cc(C(C)C)cc1C(C)C`, the growth is 104% (inactive).
Regarding `CC1(c2ccc(Br)cc2)NC(=O)NC1=O` (stereo not drawn), the growth is 105% (inactive).
The value for `Oc1ccc2ccccc2c1/C=N\Nc1ccccn1` was 25.1% (inactive); that for `C=C(C)[C@@H]1CC[C@]2(COC(=O)c3ccccc3C(=O)O)CC[C@]3(C)[C@H](CC[C@@H]4[C@@]5(C)CCCNC(C)(C)[C@@H]5CC[C@]43C)[C@@H]12` was 94.3% (inactive); that for `COC1=C(OC)C(=O)c2ccccc2C1=O` was 94% (inactive).
With `C=C1CCC2C3(C)COC(c4ccccc4)OC3CCC2(C)C1C/C=C1/C(=O)OCC1O` (stereo not drawn) the figure was 89.4% (inactive); with `O=C1C(Cl)=C(SC2=NCCN2)C(=O)c2ccccc21`, 56.3% (inactive).
As for `COC(=O)Nc1nc2ccc(C(=O)c3ccccc3N(C)C3COC3)cc2[nH]1`, the growth was 55.2% (inactive).
On to `C[C@@H](c1ccc2c(c1)[nH]c1ccc(Cl)cc12)c1nc2ccc(Cl)cc2[nH]1`, for which the growth is 60.1% (inactive).
For `O=c1oc2ccc3ccccc3c2cc1-c1ccnc2[nH]c(=S)[nH]c(=O)c12`, the growth is 87.4% (inactive).
Take `O=S(=O)(Cc1cccc2c(CS(=O)(=O)c3ccc(Cl)cc3)cccc12)c1ccc(Cl)cc1`: the growth is 97.3% (inactive).
With `COc1ccc(CN2C(=O)/C(=C\C(=O)c3ccc(OCCN4CCCC4)cc3)c3ccccc32)cc1` the figure was 93% (inactive).
With `Cc1cc(CSc2ccc(Cl)cc2)ccc1N` the figure was 61.9% (inactive).

(Values after PubChem BioAssay (NCI).)
